Bioassay records as filed in PubChem.
An excerpt weighted towards active compounds, which were near 12% of everything screened.
HCV inh: HCV inhibition. Huh7.5.1 HCVcc-Cre infection, luciferase reporter, 44 h. Potency, µM (doses to about 41.8 µM), without a hit: top-dose activity change, negative = inhibition, usual class: inhibitors. 340,000 tested, 3.4% active; further: on the % scale 0 is the no-effect control and ±100 the full control effect
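Infectious HCVcc-Cre (~0.5 moi) was added to cells just after compound, with cells seeded 4 h earlier at 1,000 per well. Luciferase activity after 44 h culture reported infection; substrate was incubated 15 min at room temperature before reading.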
NS1 function inh: blocks influenza NS1 protein function | AID 2326 | Potency, µM (doses to about 46.1 µM), inactives show at the top dose activity, positive = more growth | 270,000 tested, 0.4% active; calls by dose curve; further: actives are rising curves; nearly all actives have a fitted effect of over 50% in size
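In this qHTS, NS1 from influenza A is expressed in budding yeast, where it slows growth. Cells are switched from glucose to 2% galactose medium (pH 6.0, -URA), treated with compound, and growth recovery is read at OD600.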
AMA1-RON2 inh: disrupts binding of P. falciparum AMA1 to RON2 | Potency, µM (top dose mostly 58.2 µM), without a hit: at the top dose activity change, negative = inhibition, hits mostly inhibitors | AID 720542 | AlphaScreen AMA1-biotinylated RON2 peptide binding | 360,000 tested, 0.2% active;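 further: 0% = vehicle wells and -100% = peptide control; nearly all actives have a fitted effect of over 45% in size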
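AMA1 (3D7) with his tag at 25 nM final met compounds first, then biotinylated RON2 peptide at 25 nM; detection used donor plus acceptor beads, 10 µg/mL apiece, read by AlphaScreen after 30 min at room temperature.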
SARS PLpro yeast: SARS-CoV PLP inhibition in yeast. Potency, µM (highest dose often 32.9 µM), without a hit: at the top dose activity, positive = growth rescue, actives largely listed as activators. S. cerevisiae expressing SARS-CoV PLpro, growth rescue. 330,000 tested, 0.19% active; calls by dose curve; further: 0% is about no effect; nearly all actives have a fitted effect of over 55% in size
Pf growth 96h: P. falciparum growth inhibition at 96 hour, primary screen for plastid delayed-death inhibitors; P. falciparum luciferase reporter growth, 96 h; Potency, µM (highest dose often 28.7 µM), for the others: at the highest dose activity change, negative = inhibition, most hits filed as inhibitors; 320,000 tested, 6.9% active; further: on the % scale 0 is the no-effect control and ±100 the full control effect
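Luminescence readout: decreased luciferase signal marks inhibited growth of reporter-expressing P. falciparum in infected red cells (2% hematocrit, 0.05% parasitemia final), exposed to compound two generations (96 h, 37 C, 5% CO2).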
Pf growth 48h: inhibits P. falciparum growth in the first generation, 48 h | P. falciparum luciferase growth in erythrocytes, 48 h | Potency, µM (highest dose often 28.7 µM), inactives show top-dose activity change, negative = inhibition, usual class: inhibitors | 310,000 tested, 5.9% active; further: on the % scale 0 is the no-effect control and ±100 the full control effect
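In quantitative HTS format, infected erythrocytes bearing luciferase-reporter parasites were treated for a single generation at 37 C. Luminescence after adding detection reagent served as the growth measure.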
The depositor's hits bear a star; [ ] = remark or other dose. Unless noted, the call rests on the fitted dose curve; in most records, active means well fitted curve in the direction sought with a large enough effect; inconclusive means small, poorly fitted or top-dose-only effect, or another doubt; inactive means no such curve, though single readings can be large; an effect the other way counts as inactive or inconclusive. Potency means the concentration at half of the fitted maximal effect.

COCCNC(=O)c1c[nH]c2ccc(S(=O)(=O)N(C)c3ccc(C)c(C)c3)cc2c1=O was read as HCV inh -12%, NS1 function inh -2%, AMA1-RON2 inh 3%, SARS PLpro yeast 1% and Pf growth 96h inconclusive.
`O=C(COc1ccccc1-c1ccccc1)N/N=C/c1cccc2ccccc12` gave HCV inh 1.8µM*, NS1 function inh -2%, AMA1-RON2 inh -22%, SARS PLpro yeast -3%, Pf growth 96h 9.3µM* and Pf growth 48h inconclusive.
CCOC(=O)[C@]12CCC=C1N(Cc1cccc3ccccc13)C(=O)[C@H](CC(=O)N1CCCC1)C2 was read as AMA1-RON2 inh -9%.
For O=C(Nc1ccc(Cl)cc1)c1ccc(OCC2CCCO2)cc1 (centres undefined) the results were HCV inh -30%, NS1 function inh -2%, AMA1-RON2 inh 15%, SARS PLpro yeast -2%, Pf growth 96h inactive and Pf growth 48h 196%.
Screening Cc1ccc(Cl)cc1NC(=S)N/N=C/c1cccc2ccccc12 returned HCV inh inconclusive, NS1 function inh 8%, AMA1-RON2 inh 27%, SARS PLpro yeast 0%, Pf growth 96h inconclusive and Pf growth 48h 2.1µM*.
CCCCCCN(C(=O)CCCCCN1C(=O)NC(c2ccc(-c3ccccc3)cc2)C(C(=O)OCc2ccccc2)=C1C)C(C(=O)NCCCC)c1cccc(C(=O)OC)c1 (centres undefined) was read as NS1 function inh inconclusive, SARS PLpro yeast 2%, Pf growth 96h 1.7µM* and Pf growth 48h 1.9µM*.
`COc1ccc(Cl)cc1Nc1cc(C)nc2ccccc12` gave HCV inh 11µM* and AMA1-RON2 inh -8%.
For CN1C[C@@H]2[C@@H]3C(=O)N(Cc4ccccc4)C(=O)[C@@H]3[C@](C)(C1=O)N2C(=O)c1ccccc1 the results were HCV inh 9% and AMA1-RON2 inh -2%.
CCc1ccc(/C(C)=N/NC(=O)CNC(=O)/C=C/c2ccco2)cc1 was read as HCV inh 0% and AMA1-RON2 inh 1%.
Screening c1cc2c(cc1-c1cnc3n1CCC3)OCCO2 returned HCV inh 10µM*, NS1 function inh -2%, AMA1-RON2 inh -2%, SARS PLpro yeast -1% and Pf growth 48h 31%.
Screening O=c1[nH]c(C2CCCN(S(=O)(=O)c3ccccc3)C2)nc2c1nnn2Cc1ccccc1F (centres undefined) returned HCV inh 7%, NS1 function inh -42%, AMA1-RON2 inh 6%, SARS PLpro yeast 5%, Pf growth 96h 10% and Pf growth 48h 10µM*.
For O=C(NCc1ccccc1)c1ccc(C(=O)NCc2ccccc2)cc1 the results were HCV inh -1% and AMA1-RON2 inh 23%.
CC(=O)c1ccc(NC(=O)C(C)Sc2nnc(-c3ccncc3)n2C2CC2)cc1 (centres undefined) was read as HCV inh 8%, AMA1-RON2 inh 4% and SARS PLpro yeast -4%.
For CCn1c(-c2ccccc2)c(C(=O)CCl)c2ccccc21 the results were HCV inh 8.9µM*, NS1 function inh 8%, AMA1-RON2 inh -5%, SARS PLpro yeast -19%, Pf growth 96h inconclusive and Pf growth 48h 0%.
Screening CC(=O)n1nc(-c2ccccc2)nc1NCc1ccc(N(C)C)cc1 returned HCV inh 19%, NS1 function inh -9%, AMA1-RON2 inh 8.9µM*, SARS PLpro yeast -1%, Pf growth 96h inconclusive and Pf growth 48h 37%.
`Nc1ncnc2c1ncn2[C@@H]1O[C@H](CNC(=O)[C@@H](N)Cc2ccccc2)[C@@H](O)[C@H]1O` gave HCV inh 0%, AMA1-RON2 inh 12% and SARS PLpro yeast -7%.
`C=CCN(CC=C)S(=O)(=O)c1ccc(NC(=S)NC(=O)C2CC2)cc1` gave HCV inh inconclusive, NS1 function inh 2%, AMA1-RON2 inh 16%, SARS PLpro yeast -9%, Pf growth 96h inconclusive and Pf growth 48h inconclusive.
Screening CCn1c(CNc2nc3ccccc3n2C(C)C)nc2ccccc21 returned HCV inh -22%, NS1 function inh 0%, AMA1-RON2 inh 9%, SARS PLpro yeast 7%, Pf growth 96h 12µM* and Pf growth 48h inconclusive.
For Oc1ccc(/C=N/Nc2nccnc2Cl)c(O)c1 the results were HCV inh inconclusive, NS1 function inh -99%, AMA1-RON2 inh -1%, SARS PLpro yeast 3.2µM* and Pf growth 96h inconclusive.
N#C/C(=N\Nc1ccc(S(=O)(=O)N2CCOCC2)cc1)C(N)=S was read as HCV inh 1%, NS1 function inh -1%, AMA1-RON2 inh 94%, SARS PLpro yeast 0%, Pf growth 96h inconclusive and Pf growth 48h 15µM*.
For O=C(NN(C(=O)c1ccccc1)c1ccccc1)c1ccccc1 the results were HCV inh 11%, NS1 function inh 5%, AMA1-RON2 inh 31%, SARS PLpro yeast 0%, Pf growth 96h 27% and Pf growth 48h inconclusive.
Screening CC(C)c1oc(=O)cc2c1[C@@H](O)[C@H]1OC(=O)[C@@]3(C)CC[C@@H](O)[C@@]2(C)C13 (some centres undefined) returned HCV inh inconclusive, NS1 function inh 12%, AMA1-RON2 inh 6%, SARS PLpro yeast 13%, Pf growth 96h 2.6µM* and Pf growth 48h 2.9µM*.
`Cc1nn(-c2ccccc2)c(C)c1/C=N/NC(=O)CSc1nnc(SCc2cccc3ccccc23)s1` gave HCV inh 14µM*, NS1 function inh 24%, AMA1-RON2 inh -1%, SARS PLpro yeast 6%, Pf growth 96h 10µM* and Pf growth 48h -26%.
`COCCN(CC1CCCN(C2Cc3ccccc3C2)C1)C(=O)CCC(F)(F)F` (centres undefined) gave HCV inh -11%, NS1 function inh 6%, AMA1-RON2 inh -2%, SARS PLpro yeast -7%, Pf growth 96h 0.41µM* and Pf growth 48h 5%.
COCCn1c(SCC#N)nnc1-c1ccccc1 was read as HCV inh -1%, NS1 function inh -20%, AMA1-RON2 inh -1%, SARS PLpro yeast 4% and Pf growth 48h 28%.
For Cc1nc(N)nc(N/N=C/c2c(F)cccc2Cl)n1 the results were HCV inh 10%, NS1 function inh 5%, AMA1-RON2 inh 62%, SARS PLpro yeast 0%, Pf growth 96h 48% and Pf growth 48h 7%[0.00184 µM].
